# About 83,000 compounds went through this panel and 20% of them were active in at least one assay; those are over-represented in the sample as a whole.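 The test compound was applied at a single concentration to cells in 96-well plates for 48 hours, and percent growth was recorded.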 A number with no mark means an inactive call. The source made the active and inactive calls. The calls were made as follows: active = growth percent below 10; inactive = the rest.
# Tests used:
# Test in all cases: NCI-60 one-dose screen, 48 h (100 = growth as untreated, 0 = no growth, -100 = all killed)
# Conditions in all cases: 10 µM unless noted
# SR leukemia = system: SR leukemia
# RPMI-8226 leukemia = system: RPMI-8226 leukemia
# OVCAR-8 ovarian = system: OVCAR-8 ovarian
# OVCAR-5 ovarian = system: OVCAR-5 ovarian
# OVCAR-4 ovarian = system: OVCAR-4 ovarian
# SK-OV-3 ovarian = system: SK-OV-3 ovarian
# IGROV1 ovarian = system: IGROV1 ovarian
# OVCAR-3 ovarian = system: OVCAR-3 ovarian
# HS 578T breast = system: HS 578T breast
# NCI/ADR-RES ovarian = system: NCI/ADR-RES ovarian
# T-47D breast = system: T-47D breast
# BT-549 breast = system: BT-549 breast
# MDA-MB-435 melanoma = system: MDA-MB-435 melanoma
# SW-620 colon = system: SW-620 colon
# MCF7 breast = system: MCF7 breast
# HCT-116 colon = system: HCT-116 colon
# HCC-2998 colon = system: HCC-2998 colon
# KM12 colon = system: KM12 colon
Compound,growth (SR leukemia),growth (RPMI-8226 leukemia),growth (OVCAR-8 ovarian),growth (OVCAR-5 ovarian),growth (OVCAR-4 ovarian),growth (SK-OV-3 ovarian) [%],growth (IGROV1 ovarian),growth (OVCAR-3 ovarian),growth (HS 578T breast),growth (NCI/ADR-RES ovarian),growth (T-47D breast),growth (BT-549 breast),growth (MDA-MB-435 melanoma),growth (SW-620 colon),growth (MCF7 breast),growth (HCT-116 colon),growth (HCC-2998 colon),growth (KM12 colon)
O=C(CCCCCCN1CC(=O)N2[C@@H](c3ccccc3Cl)c3[nH]c4ccccc4c3C[C@H]2C1=O)NO,15.9%,14.8%,49.6%,61%,68.3%,84.8,66.5%,56.9%,59.2%,89.8%,28.3%,76.8%,59.3%,49.1%,44%,34.2%,69.6%,74.8%
CC/C=C\C/C=C\C[C@H](O)C/C=C1/C(=O)C=C[C@@H]1C/C=C\CCCC(=O)O,6.21% (active),3.88% (active),-4.92% (active),65.3%,47.4%,109,63.1%,7.83% (active),42.6%,31.3%,14.2%,-29.3% (active),10.1%,21.4%,23.6%,-61.1% (active),-22% (active),6.23% (active)
Cc1ccc(CCC(=O)Nc2ncc(Cc3cc(Cl)ccc3Cl)s2)o1,16.2%,19.9%,11.8%,23.2%,43.3%,33.1,17%,-0.778% (active),9.73% (active),-4.35% (active),54.3%,3.48% (active),-36.8% (active),20.8%,13%,9.11% (active),8.63% (active),14.9%
COC(=O)[C@]12CC[C@@H](C)[C@H](C)[C@@H]1C1=CC[C@@H]3[C@@]4(C)C(C=O)=C[C@@](C)(COC(=O)/C=C/c5ccccc5)[C@@H]4[C@H](O)C[C@@]3(C)[C@]1(C)CC2,-6.65% (active),1.62% (active),9.9% (active),7.64% (active),21.4%,18.6,23.9%,-75.9% (active),-8.26% (active),17.9%,-6.88% (active),-7.43% (active),-6.08% (active),5.68% (active),10.6%,-72.5% (active),-29.9% (active),6.25% (active)
Cc1ccc2nc(NC(=O)CSc3nc(Nc4ccc([N+](=O)[O-])cc4)c(C#N)c(-c4ccccc4)n3)sc2c1,47.6%,80%,91.5%,87.5%,88.4%,98.3,76.1%,102%,85%,95%,-58.4% (active),91.1%,107%,105%,87.1%,89.5%,102%,101%
O=C1C=C[C@]2(C[C@@H](c3cccc(C(F)(F)F)c3)O[C@@H](c3cccc(C(F)(F)F)c3)O2)O1,9.17% (active),-2.8% (active),38.5%,86.2%,48.9%,84.9,22.3%,-33.1% (active),-4.02% (active),51.3%,-49.6% (active),-52.4% (active),-74.7% (active),-48.1% (active),-7.92% (active),-70.6% (active),18%,6.02% (active)
O=C(NC(CSSCC(NC(=O)c1ccccc1)C(=O)O)C(=O)O)c1ccccc1 (centres undefined),15.3%,104%,104%,105%,128%,102,96.7%,99.6%,96.3%,97.3%,99.4%,91.1%,103%,103%,117%,98.9%,,97.9%
Cc1cc(NCc2cc(Nc3ccnc4cc(Cl)ccc34)ccc2F)nc(N2CCSCC2)n1,-11.7% (active),-9.52% (active),19.2%,78.7%,14.4%,10.3,40.6%,-32.6% (active),-1.47% (active),15.7%,-37.8% (active),46.6%,-70.4% (active),-14.1% (active),0.0561% (active),-29.1% (active),3.4% (active),14.9%
COc1ccc(N2CCN(c3nc(-c4cc(OC)c(OC)c(OC)c4)nc4ccccc34)CC2)cc1,42.6%,54.8%,71.1%,93.5%,88%,91.4,97%,94.6%,65.2%,65.3%,45.4%,,67.1%,85.6%,83.3%,70%,95.1%,70%
CN(C)c1ccc(/C=C/C(=O)c2cccc(Nc3nc(Nc4ccccc4)nc(Nc4ccccc4)n3)c2)cc1,77.4%,53.4%,81.2%,93.9%,30.7%,93.2,69%,102%,78.9%,76.4%,81.4%,99.3%,101%,103%,75.1%,83.2%,64.5%,99.8%
CCCCCc1nc2c(c3c1CCCC3)CCCC2,31.8%,0.398% (active),59.8%,67.2%,70.7%,80.7,61.7%,69.8%,65%,48.3%,71.9%,115%,99.7%,89.9%,66.9%,,87.8%,88.3%
COc1cc(-c2nn(-c3ccccc3)cc2-c2ccnc(NCCNS(=O)(=O)c3ccc(Cl)cc3)n2)ccc1Cl,-19.4% (active),35%,36.1%,68.8%,38.3%,22.7,38.2%,35.1%,58.4%,31.7%,4.68% (active),,28.2%,51.1%,18%,14.3%,34.1%,20.8%
C=C(C)[C@@H]1CC[C@]2(C(=O)NC3CCCCC3)CC[C@]3(C)[C@H](CC[C@@H]4[C@@]5(C)CCC(=O)C(C)(C)[C@@H]5CC[C@]43C)[C@@H]12,115%,83.1%,94.6%,96.5%,82.1%,97.1,101%,96.7%,89.5%,104%,83.3%,92.8%,93.6%,93.6%,85.1%,,107%,96%
COc1cc2c(cc1-c1c(C)noc1C)ncc1nc(C3CCC(F)(F)CC3)n(C3CCC(OC(F)F)CC3)c12 (centres undefined),33.5%,20%,65.2%,76.2%,50.5%,17.6,70.1%,44.6%,61.4%,47.4%,22.5%,79.2%,55.2%,75.1%,26.2%,53.9%,52.1%,51.4%
COC(=O)[C@]12CC[C@@H](C)[C@H](C)[C@@H]1C1=CC[C@@H]3[C@@]4(C)C(C=O)=C[C@@](C)(COC(=O)c5ccco5)C4=CC[C@@]3(C)[C@]1(C)CC2,-8.74% (active),4.82% (active),19.6%,8.46% (active),18.6%,27.8,26.5%,-92.6% (active),3.14% (active),23.7%,-8.1% (active),5.64% (active),-22.3% (active),-7.67% (active),11.4%,-71.3% (active),-7.04% (active),8.54% (active)
CN(C)CC1C(=O)O[C@H]2[C@H]1CC/C(COC(=O)c1cc3ccccc3[nH]1)=C\CC[C@@]1(C)O[C@@H]21 (some centres undefined),-13.6% (active),-15.7% (active),-45.6% (active),-5.25% (active),-9.35% (active),65.1,-41.2% (active),-82.7% (active),-3.98% (active),-30.8% (active),-76.6% (active),-52% (active),-38.2% (active),-19.3% (active),-41.8% (active),,-82% (active),6.93% (active)
C=CCOC1=CC(=O)c2ccccc2C1=O,9.62% (active),92.7%,57.2%,110%,42.1%,109,85.5%,-13.4% (active),81.7%,60.1%,54.2%,95.4%,-67.5% (active),33.2%,-2.95% (active),,98%,87.8%
